# Measurements from PubChem BioAssay (NCI).
# The panel holds about 79,000 compounds, 15% with a hit somewhere; the sample as a whole holds those more often. Unmarked numbers belong to inactive results. Activity calls are given as the source filed them. Rule as the data show it: active = growth inhibition above about 70%; inactive = the rest.
# Assays:
# [1] = NCI Yeast Anticancer Drug Screen. Data for the rad50 strain (AID 155);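 also: 0% = growth of vehicle-only cultures of the same strain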; conditions: S. cerevisiae rad50 strain growth inhibition, stronger effect = higher value
# Procedure, shortened: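 Growth of the mutant yeast was measured after compound exposure and referenced to vehicle-treated cultures.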
# [2] = NCI Yeast Anticancer Drug Screen. Data for the mec2-1 strain (AID 157); conditions: S. cerevisiae mec2-1 strain, stronger effect = higher value
# Procedure, shortened: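 Compounds were applied to mec2-1 yeast cells. Their growth was then compared with that of vehicle-treated cultures to give growth inhibition.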
# [3] = NCI Yeast Anticancer Drug Screen. Data for the sgs1 mgt1 strain (AID 161);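 also: 0% = growth of cultures given vehicle only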; conditions: S. cerevisiae sgs1 mgt1 strain, stronger effect = higher value
# Procedure, shortened: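 This yeast growth screen uses a strain with defined DNA-repair lesions; compound-treated growth is compared with vehicle-treated growth.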
# [4] = NCI Yeast Anticancer Drug Screen. Data for the cln2 rad14 strain (AID 165);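 also: 0% = growth equal to vehicle treated cultures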; conditions: S. cerevisiae cln2 rad14 strain, stronger effect = higher value
# Procedure, shortened: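 Strain: cln2 rad14 yeast, altered in cell cycle control and DNA damage repair. Read-out: growth inhibition vs vehicle.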
# [5] = NCI Yeast Anticancer Drug Screen. Data for the bub3 strain (AID 167); conditions: S. cerevisiae bub3 mutant strain, stronger effect = higher value
# Procedure, shortened: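 Whole-cell yeast assay. The mutant strain was incubated with compounds, and growth inhibition was determined by comparison with vehicle-treated cells.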
# [6] = NCI Yeast Anticancer Drug Screen. Data for the mlh1 rad18 strain (AID 175); conditions: S. cerevisiae mlh1 rad18 strain growth inhibition, stronger effect = higher value
# Procedure, shortened: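 A repair-deficient yeast strain is exposed to test compound, and growth is scored relative to vehicle-treated controls.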
# [7] = at 5.0 µM (retest, dose inferred, filed as 0.5)
# [8] = at 50.0 µM (retest, dose inferred, filed as 5.0)
SMILES,"growth inhibition [1, 7]","growth inhibition [1, 8]",growth inhibition ([1]; at 50.0 µM),"growth inhibition [2, 7]","growth inhibition [2, 8]",growth inhibition ([2]; at 50.0 µM),"growth inhibition [3, 7]","growth inhibition [3, 8]",growth inhibition ([3]; at 50.0 µM),"growth inhibition [4, 7]","growth inhibition [4, 8]",growth inhibition ([4]; at 50.0 µM),"growth inhibition [5, 7]","growth inhibition [5, 8]",growth inhibition ([5]; at 50.0 µM),"growth inhibition [6, 7]","growth inhibition [6, 8]",growth inhibition ([6]; at 50.0 µM)
N#Cc1cn(-c2c3ccccc3nc3ccccc23)c(=O)[nH]c1=O,16%,67%,58.4%,-9%,52%,39.9%,3%,30%,49.6%,21%,70% (active),48.3%,15%,59%,21.8%,14%,77% (active),76.2% (active)
CC(C)NC(=O)OCc1c2c(n(C)c1COC(=O)NC(C)C)-c1ccccc1CC2,77% (active),97% (active),98.2% (active),14%,98% (active),98.6% (active),13%,97% (active),98.4% (active),-5%,97% (active),97.8% (active),4%,98% (active),97.6% (active),26%,96% (active),98.2% (active)
O=C1CC(c2ccccc2)c2c(ccc3ccccc23)O1 (stereo not given),-1%,90% (active),87% (active),1%,86% (active),62.2%,-1%,86% (active),75.2% (active),6%,77% (active),45.5%,6%,86% (active),72% (active),-1%,88% (active),72.8% (active)
CCCCCCCCC(N)CCCCCCCC,99% (active),98% (active),99% (active),100% (active),99% (active),99% (active),99% (active),99% (active),46%,96% (active),99% (active),98.8% (active),99% (active),98% (active),99.2% (active),99% (active),98% (active),99.5% (active)
C=CCCCCCCCCC(=O)ON(Cc1ccc(O)c(OC)c1)C(=O)C(F)(F)F,3%,73% (active),70.7% (active),-7%,66%,84.3% (active),-8%,67%,89.2% (active),20%,61%,85.5% (active),-12%,40%,90.5% (active),7%,86% (active),85.9% (active)
[N-]=[N+]=Nc1ccc(SN2C(=O)c3ccccc3C2=O)cc1,29%,98% (active),90.7% (active),23%,95% (active),88.4% (active),6%,98% (active),92.5% (active),3%,67%,63.1%,1%,44%,95.4% (active),10%,95% (active),73.3% (active)
O=C(CCCCN1CCN2c3ccccc3CCC2C1)c1ccccc1 (stereo not given),-3%,51%,90.4% (active),2%,53%,70.9% (active),15%,80% (active),94.4% (active),-2%,39%,58.8%,1%,37%,53.8%,38%,83% (active),68.9%
CC1=C(C(=O)Nc2ccccc2Cl)C(c2cccc([N+](=O)[O-])c2)C(C(=O)Nc2ccccc2Cl)=C(C)N1,-12%,53%,11.8%,27%,67%,30.2%,-10%,51%,20.4%,11%,61%,1.9%,21%,80% (active),27.9%,13%,63%,13.3%
COC(=O)C(=O)C(=O)C1CCCC(c2ccccc2)C1=O (stereo not given),1%,96% (active),96.3% (active),0%,97% (active),98% (active),1%,53%,71.6% (active),2%,98% (active),94.8% (active),-11%,98% (active),97.8% (active),-10%,97% (active),96.4% (active)
CC(=O)OC1=C(Br)CCc2ccccc21,13%,99% (active),98.2% (active),13%,100% (active),97.3% (active),41%,99% (active),91.2% (active),11%,98% (active),86.3% (active),18%,100% (active),88.3% (active),39%,99% (active),89.6% (active)
[N-]=[N+]=NC1=C(C(=O)c2ccccc2)C(=O)c2cccc3cccc1c23,13%,18%,32.7%,6%,27%,20.4%,18%,30%,37%,6%,17%,35.2%,8%,40%,25.4%,4%,29%,70% (active)
COc1ccc2cc(C(=O)CCCC(C)C(=O)O)ccc2c1 (stereo not given),0%,-9%,74.6% (active),-9%,-11%,-7.85%,0%,38%,2.85%,-3%,-22%,-48%,-4%,-9%,3.55%,-12%,-4%,2.95%
N#C/C(=C\C(Cl)=C/c1ccccc1)C(N)=S,68%,97% (active),50.1%,45%,99% (active),40.5%,91% (active),98% (active),43.2%,16%,95% (active),98% (active),79% (active),98% (active),99% (active),86% (active),98% (active),40.4%
O=C(N/C(=C\c1ccc(Cl)cc1)c1nc2ccccc2[nH]1)c1ccccc1,0%,96% (active),97.3% (active),-1%,98% (active),97.5% (active),10%,98% (active),96.8% (active),-1%,97% (active),96.5% (active),13%,97% (active),98.1% (active),2%,97% (active),96.7% (active)
COc1ccc(Cc2c3ccccc3cc[n+]2C)cc1Oc1ccc(Cc2c3ccccc3cc[n+]2C)cc1,2%,87% (active),51.5%,-1%,92% (active),43.8%,2%,93% (active),76.5% (active),-14%,84% (active),-26.7%,-2%,96% (active),40.9%,-2%,96% (active),85.9% (active)
Cc1nn(C(=O)c2ccccc2O)c2c1C(c1ccco1)SC(N)=N2 (stereo not given),-6%,65%,67.5%,11%,59%,38.8%,8%,64%,57%,10%,52%,43.6%,7%,86% (active),69%,11%,86% (active),59.3%
O=C1OC(C2OC(=O)C(=O)C2C(=O)c2ccc(Cl)c(Cl)c2)C(C(=O)c2ccc(Cl)c(Cl)c2)C1=O (stereo not given),7%,97% (active),94.5% (active),10%,93% (active),63.8%,14%,97% (active),74.3% (active),4%,84% (active),34.5%,-34%,92% (active),55.2%,12%,98% (active),96.2% (active)
O=C(Cc1nc2ccc([N+](=O)[O-])cc2[nH]c1=O)C(=O)Nc1cc(Cl)c(Cl)cc1Cl,-16%,-2%,8.05%,-16%,-7%,-5.45%,-7%,-15%,-6.05%,-25%,-6%,6.65%,-16%,2%,23.9%,-4%,-13%,26.1%
CC1=NN(C(=O)c2ccncc2)C(=O)C1N=Nc1ccc(C)c([N+](=O)[O-])c1 (stereo not given),10%,61%,47.5%,2%,28%,19.4%,29%,94% (active),88.8% (active),6%,24%,-14.6%,1%,18%,3.65%,12%,69%,20.4%
CCCCC#CC(=O)OCCC,-1%,2%,26.6%,0%,2%,15.8%,2%,2%,22.4%,-1%,-1%,85.5% (active),1%,0%,-22.4%,-2%,-1%,-9.75%
